In the library only some 10% were active in any assay of this set; here they are far more common.
HPGD block: blocks human HPGD enzyme activity; P15428; purified HPGD, NADH fluorescence kinetic, PGE2 substrate; Potency, µM, for the others: at the top dose activity change, negative = inhibition, hits mostly inhibitors; actives 4.3% (n = 150,000); AID 894; active = well fitted inhibition curve with a large enough effect, not every such curve was filed as active; inconclusive = small, poorly fitted or top-dose-only effect, or another doubt; inactive = no such curve, though single readings can be large or run the other way; also: potency is read from the fitted curve at half-maximal effect
Target sequence (P15428 whole entry, looked up): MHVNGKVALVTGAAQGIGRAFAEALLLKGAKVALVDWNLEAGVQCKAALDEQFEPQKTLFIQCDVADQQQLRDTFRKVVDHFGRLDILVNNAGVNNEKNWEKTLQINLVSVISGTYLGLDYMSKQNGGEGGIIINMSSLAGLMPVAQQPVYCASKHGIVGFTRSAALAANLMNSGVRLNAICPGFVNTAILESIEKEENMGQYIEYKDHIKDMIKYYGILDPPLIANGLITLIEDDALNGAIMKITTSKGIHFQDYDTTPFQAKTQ
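NADH formation kinetics: reaction with 30 uM PGE2 and 1 mM NAD+ (final), 20 nM enzyme, Tris-HCl pH 8 with Tween 20, after 15 min compound preincubation at room temperature. Fluorescence change, last versus first of five reads.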
ALOX12 inhib: inhibitors of human 12-lipoxygenase (ALOX12); P18054; purified 12-hLO, xylenol orange hydroperoxide absorbance; Potency, µM (series often up to 57.1 µM), for inactives: top-dose activity change, negative = inhibition, usual class: inhibitors; actives 0.12% (n = 150,000); AID 1452; also: potency is read from the fitted curve at half-maximal effect; nearly all actives have a fitted effect of over 55% in size
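Lipoxygenase turnover measured by absorbance at 573 and 405 nm after Fe-XO development. Human 12hLO 150 nM, arachidonate 40 uM, pH 7.0 Hepes buffer with detergent; 15 min compound preincubation, 30 min reaction.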
GLA spleen mod: inhibits or activates alpha-galactosidase in human spleen homogenate | P06280 | actives 0.008% (n = 240,000) | human spleen homogenate, 4MU-alpha-Gal fluorescence, 40 min | Potency, µM (doses to about 80 µM), for inactives: top-dose activity change, negative = inhibition, most hits filed as inhibitors;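 also: potency is read from the fitted curve at half-maximal effect; 0% = enzyme with vehicle and -100% = no enzyme basal signal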
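Fluorogenic readout (Ex 365/Em 440 nm) of 4-methylumbelliferone released from 1 mM 4-MU-alpha-galactoside by spleen homogenate, 40 min at 37C, pH 5.0. Data normalized to no-enzyme and enzyme controls; Hill-equation AC50 from compound titrations.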
GLA inh pH 4.5: blocks human alpha-galactosidase A at pH 4.5; purified enzyme, 4-MU-alpha-Gal fluorescence, pH 4.5; 230,000 tested, under 10 active; activity change, negative = inhibition, % at 105 µM; AID 1467;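 also: 0% = full activity with enzyme and -100% = basal without enzyme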
Target sequence (P06280 whole entry, looked up): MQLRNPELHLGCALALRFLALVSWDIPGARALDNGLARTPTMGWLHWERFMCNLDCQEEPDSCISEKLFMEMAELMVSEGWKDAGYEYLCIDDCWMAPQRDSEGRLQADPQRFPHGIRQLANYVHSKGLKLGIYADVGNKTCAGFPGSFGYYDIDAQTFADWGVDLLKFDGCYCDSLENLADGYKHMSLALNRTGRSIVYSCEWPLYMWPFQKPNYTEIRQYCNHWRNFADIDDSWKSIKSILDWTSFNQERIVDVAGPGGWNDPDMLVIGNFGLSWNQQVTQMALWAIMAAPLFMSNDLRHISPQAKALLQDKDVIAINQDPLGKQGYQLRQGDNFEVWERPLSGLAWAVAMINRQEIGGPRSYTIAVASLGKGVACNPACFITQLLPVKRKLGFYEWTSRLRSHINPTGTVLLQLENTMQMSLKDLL
PNC assembly inh: perinucleolar compartment assembly inhibition. AID 2417. PC3M PTB-GFP, PNC prevalence imaging, 16 h; hits give low values. actives 3.1% (n = 140,000). activity change (PNC), negative = inhibition, % at 10 µM;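 active = readout at or below -70, meaning at least 70% loss of cells showing the perinucleolar compartment, a nuclear body marking cancer cells; inconclusive = readout between -30 and a set limit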;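 also: plate controls were DMSO wells for no effect and camptothecin positive control wells for full effect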
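PC3M cells stably expressing PTB-GFP, 750–1000 cells/well, treated 16 h at 37 °C with compound (23 nl of library stock), in duplicate. After paraformaldehyde fixation and Hoechst stain, imaged at 20x; PNC prevalence scored by image analysis.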
ALDH1A1 block: blocks purified human ALDH1A1 activity. P00352. Purified ALDH1A1, NADH fluorescence, propionaldehyde substrate. Potency, µM (top dose mostly 75.3 µM), for inactives: at the highest dose activity, negative = inhibition, actives largely listed as inhibitors. actives 7.3% (n = 220,000). AID 1030; active = well fitted inhibition curve with a large enough effect, not every such curve was filed as active; inconclusive = small, poorly fitted or top-dose-only effect, or another doubt; inactive = no such curve, though single readings can be large or run the other way;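 also: potency is read from the fitted curve at half-maximal effect; plate controls were no enzyme wells and a reference inhibitor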
The depositor's hits bear a star; ? = inconclusive; · = no result given; ! = not confirmed by another sample; [ ] = dose if it differs, or a comment. Unless noted, calls follow the shape of the dose curve; as a rule, active = well fitted curve in the direction sought with a large enough effect; inconclusive = small, poorly fitted or top-dose-only effect, or another doubt; inactive = no such curve, though single readings can be large; an effect the other way counts as inactive or inconclusive. Unless noted, % is scaled to controls: 0 for no effect and ±100 for the full control effect.

SMILES	HPGD block	ALOX12 inhib	GLA spleen mod	GLA inh pH 4.5	PNC assembly inh	ALDH1A1 block
C/C(=N\NC(=O)c1ccncc1)c1ccc2ccccc2c1O	-12%	1%[11.4 µM]	·	·	·	3%[13.5 µM]
Cc1ccc(NC(=O)CCl)cc1S(=O)(=O)N1CCCCCC1	·	·	-5%	-3	·	1.5µM*
CCCCCCCCCCCCCCCC(=O)OCC(COP(=O)(O)O)OC(=O)CCCCCCCCCCCCCCC (configuration not stated)	-3%	7%	5%	-17	·	0%
C[n+]1c2n(c3ccccc31)N=C(c1ccc(-c3ccccc3)cc1)CS2	·	·	1%	-1	·	-15%
CCOc1ccc2c(c1)nc(SCC(=O)c1ccc(Br)s1)n2C	?	?	6%	-24	57	18µM*
COc1ccc(CNC(=O)c2ccc(S(=O)(=O)N3CCCC3)cc2)cc1OC	-14%	2%	1%	-8	-4	10µM*
O=C(NCc1ccccc1)c1ccc(S(=O)(=O)N2CCCc3ccccc32)cc1	-16%	-4%	4%	2	45	-11%
COc1cc(/C=N/NC(=O)C(=O)NCC2CCCO2)cc(Cl)c1O (configuration not stated)	·	·	-3%	-1	·	·
COc1ccc2ccccc2c1C1CC(=O)N2CN(Cc3ccco3)CSC2=C1C#N (configuration not stated)	7.9µM*	-13%	-1%	0	3	22µM*
CC(C)CN(Cc1cc(=O)oc2cc3c(cc12)CCCC3)CC(C)C	·	·	-2%	2	·	·
Cc1ccc(-c2nsc(SCC(=O)NCC3CCCO3)n2)cc1 (configuration not stated)	·	·	-1%	2	·	5%
O=c1c(-c2cc(F)cc(F)c2)nc2cnc(N3CCOCC3)nc2n1-c1ccccc1	?	-4%	16%	·	·	?
COc1cccc(=O)c2c(C)n(-c3cc(C)cc(C)c3)c(C)c12	28µM*	-23%	-3%	-17	66	-5%
CC(C)NC(=O)c1nn(C)c2ccccc12	-10%	-3%	-10%	1	?	-1%
O=C(c1ccc2c(c1)OCCO2)N1CCCC(CNS(=O)(=O)c2cccs2)C1 (configuration not stated)	·	·	7%	-4	·	2.2µM*
COc1ccc(C=C2C(=O)c3ccccc3C2=O)cc1O	·	·	-3%	-7	·	0.89µM*
O=C1S/C(=C\c2ccc(O)c([N+](=O)[O-])c2)C(=O)N1Cc1cccc([N+](=O)[O-])c1	·	·	0%	-9	·	?
Cc1ncc([N+](=O)[O-])n1CCO	-21%	0%	-1%	-5	43	7.9µM*!
COc1ccccc1-c1ccc(NC2CCCC2)nn1	6.3µM*	6%	18%	4	42	0%
COc1cc(/C=C(/NC(=O)c2ccccc2)C(=O)Nc2ccccc2)c([N+](=O)[O-])cc1OC	-3%	-19%	9%	-6	110	-15%
CCn1c(SCC(=O)NCc2ccco2)nnc1-c1c[nH]c2ccccc12	-18%	10%	12%	-9	13	-8%
Nc1nc(C(=O)N2CCOCC2)nn1S(=O)(=O)c1ccc(Cl)cc1	-4%	0%	2%	-11	?	18%
O=C(Nc1sc2c(c1C(=O)c1ccc(Cl)cc1)CCCC2)c1cccnc1	-18%	3%	9%	-13	26	20µM*
CC1=NN(c2ccc(Cl)cc2)C(=O)C1	·	·	-6%	0	·	0.63µM*
COC(=O)Cc1ccc(NC(=S)N2CCN(c3ccc(F)cc3)CC2)cc1	-3%	-1%	-12%	8	-96*	-10%
SMILES	HPGD block	ALOX12 inhib	GLA spleen mod	GLA inh pH 4.5	PNC assembly inh	ALDH1A1 block
O=C(O)c1ccc(NS(=O)(=O)c2ccsc2C(=O)O)c(O)c1	-11%	-1%	8%	-3	·	11%
Cc1ccc2c(c1)C(O)(CC(=O)/C=C/C=C/c1ccccc1)C(=O)N2 (configuration not stated)	-24%	-1%	6%	·	-92*	-3%
O=C(Cc1ccc(F)cc1)N1CCC(N2CCC(C(=O)N3CCOCC3)CC2)CC1	·	·	0%	1	·	3%
COc1cccc(NC(=O)CC2(CC(=O)O)CCCC2)c1	?	0%	-1%	0	12	20%
O=C(NC(N1CCCCCC1)C(Cl)(Cl)Cl)c1ccccc1Cl (configuration not stated)	-17%	2%	-17%	1	13	11µM*
C/C(=N\NC(=O)CCCOc1ccc(Cl)cc1C)c1ccc(C)o1	-15%	0%	5%	5	?	2%
CCOC(=O)C1CCN(Cc2ccc(F)c(F)c2)CC1	-3%	-7%	5%	2	-101*	?
COc1ccc(C2CC(c3ccccc3)Oc3ccc(OC)cc32)cc1 (configuration not stated)	·	·	14%	·	·	·
COc1cccc(CNC(=O)C2CCC(CNS(=O)(=O)c3cccc4nsnc34)CC2)c1 (configuration not stated)	-26%	5%	-1%	-4	-106*	20µM*
COc1ccc(C(CC(=O)O)NC(=O)c2ccco2)cc1 (configuration not stated)	-2%	9%	8%	6	?	9%
O=C(Cc1ccccc1)N1CCC(c2ccccc2)C1 (configuration not stated)	·	·	7%	-3	·	25µM*
CCn1ncc([N+](=O)[O-])c1C(=O)Nc1ccc(C(=O)N2CCCCC2)cc1	2.2µM*	-1%	1%	1	15	?
OCCC1CN(Cc2ccc3cc(Cl)ccc3n2)CCN1Cc1ccsc1 (configuration not stated)	·	·	2%	6	·	?
CCCCC(NS(=O)(=O)c1ccc(OC)cc1)C(=O)O (configuration not stated)	-8%	-5%	2%	-27	-100*	?
C=CCNC(=O)C1CC1(c1ccccc1)c1ccccc1 (configuration not stated)	-2%	-2%	-2%	20	-20	5%
Cc1ccc(-c2nnc(N3CCN(C(=O)COc4ccccc4)CC3)c3ccccc23)cc1	-18%	-2%	10%	0	53	28µM*
Cc1ccc(SC(CC(=O)c2ccc(C)cc2)C(=O)O)cc1 (configuration not stated)	-20%	4%	8%	-2	?	0.13µM*
CCS(=O)(=O)N1CCN(S(=O)(=O)c2ccccc2[N+](=O)[O-])CC1	·	·	13%	9	·	-1%
Cc1cccc(NC(=O)Cn2cnc3sc(C)c(S(=O)(=O)N4CCC(C)CC4)c3c2=O)n1	-14%	5%	1%	2	-100*	-7%
Cc1ccc(-c2nnc(N3CCN(C(=O)Cn4c(=O)n(C)c5ccccc54)CC3)c3ccccc23)cc1	-10%	2%	-5%	-4	?	?
O=C(O)CSc1nc2ccccc2s1	·	·	1%	2	·	14%
COC(=O)c1ccc(CSc2n[nH]c(=S)s2)o1	?	-2%	-8%	-5	?	3.5µM*
COc1ccc(S(=O)(=O)Nc2ccccc2C(=O)NC(C)(C)C)cc1OC	?	7%	3%	-7	-112*	?

High-throughput results (PubChem)
